Source: PubChem BioAssay AID588719 (Southern Research Specialized Biocontainment Screening …, 2011)
Hit rate of the full screen: of about 1,500 compounds, about 920 (61%) were called active. How the calls were made is not given here. So high a share suggests a set chosen from earlier hits. The list shows a part of the results. A call without a number means that no potency is given here. Potency and affinity values are given separately.

Assay: Vero 76 cell cytotoxicity, dose response, cytotoxicity control for VEEV inhibitor project (AID 588719)
Conditions: Vero 76 cells viability, cytotoxicity counter-screen; series mostly up to 25 µM
For `O=C(NNC(=O)c1cc2cc(OC(F)(F)F)ccc2[nH]1)c1ccc(Cl)cc1`, the outcome was “inactive”. With `NNC(=O)c1n[nH]c(=O)c2ccccc12` the outcome was “inactive”. With `Cc1cccc(CS(=O)(=O)c2ncc(Cl)c(C(=O)NCc3ccccc3)n2)c1` the outcome was “inactive”. With `Cc1ccc2nc(-c3ccc(NC(=S)NCC(C)(C)CN(C)C)cc3)sc2c1` the outcome was “inactive”. For `CCOc1ccc(Cn2c(=O)sc3ccccc32)cc1`, the outcome was “inactive”. For `CCOc1ccc(N2C(=O)CC(Sc3nc4ccc(OCC)cc4s3)C2=O)cc1` (stereo unspecified), the outcome was “inactive”. With `Cc1nc(-c2ccccn2)sc1C(=O)Nc1ccc(Cl)c(Cl)c1` the outcome was “inactive”. With `CC12CCC(C(=NO)C1=O)C2(C)C` (stereo unspecified) the outcome was “inactive”. With `O=[N+]([O-])c1ccc(CNC2CCCc3ccccc32)cc1` (stereo unspecified) the outcome was “inactive”. In the case of `COCCCNCCCCOc1ccc(OCc2ccccc2)cc1`, the outcome is reported as “inactive”. In the case of `CN(C)c1ccc(P(=O)(OCc2ccccc2)C(O)c2ccccc2)cc1` (stereo unspecified), the outcome is reported as “inactive”. For `Cc1cc(C(=O)OC(C)C(=O)Nc2nc(-c3ccccc3)cs2)c(C)o1` (stereo unspecified), the outcome was “inactive”. For `CC(Oc1ccccc1F)C(=O)Nc1ccc2ccccc2c1` (stereo unspecified), the outcome was “inactive”. For `CC(Oc1ccc(F)cc1)C(=O)Nc1ccc2ccccc2c1` (stereo unspecified), the outcome was “inactive”. In the case of `CCOc1ccccc1Nc1nnc(SC(C)C(=O)Nc2nc(-c3ccccc3)cs2)s1` (stereo unspecified), the outcome is reported as “inactive”. For `Cc1cccc(-n2nc([N+](=O)[O-])c(=NC3CCN(Cc4ccccc4)CC3)n2O)c1`, the outcome was “inactive”. In the case of `Cc1ccc(C)c(NC(=S)NCCN(C2CCCCC2)C2CCCC2)c1`, the outcome is reported as “inactive”. With `Cc1ccc(C(=O)C[n+]2ccccc2C)cc1[N+](=O)[O-]` the outcome was “inactive”. In the case of `COC(=O)Cn1c(=O)c(C(=O)CCl)c(N)n(Cc2ccccc2)c1=O`, the outcome is reported as “inactive”. With `CCOc1ccc(-n2c(=O)c3sccc3n(Cc3cccc([N+](=O)[O-])c3)c2=O)cc1` the outcome was “inactive”. For `Cc1nn(C(C)C(=O)Nc2ccccc2Cl)c(=O)c2nn(-c3ccccc3)c(C)c12` (stereo unspecified), the outcome was “inactive”. With `Cc1ccc(S(=O)(=O)N2C[C@@H](C)[C@]3(C2)[C@H](O)[C@H](OC(=O)Nc2cccs2)C[C@H]2C(=O)N(c4ccccc4)C(=O)[C@H]23)cc1` the outcome was “inactive”. For `COc1ccc(/C=C2\CCCC3C2=NN(C(=O)CSc2n[nH]c(N)n2)C3c2ccc(OC)cc2)cc1` (stereo unspecified), the outcome was “inactive”. In the case of `Cc1ccc2[nH]c(CN3CCC(CO)(CC4CCCCO4)CC3)c(C)c2c1` (stereo unspecified), the outcome is reported as “inactive”. With `COc1cc(C(=O)O/N=C2/C=CC(=O)C(C)=C2C)cc(OC)c1OC` the outcome was “inactive”. For `CC[C@@H](O)C[C@H]1CCC[C@@]2(C[C@@H]3OC(=O)/C=C/[C@@](C)(O)[C@@H](O)[C@H](C)[C@@H](O)[C@H](OC4CCC(N(C)C)C(C)O4)[C@@H](O)[C@](C)(O)CCCCC/C=C/[C@@H]4CC(C)(C)O[C@@]4(O)C[C@H](O2)[C@H]3C)O1` (stereo partly specified), the outcome was “inactive”. With `COc1ccccc1NC(=O)c1cc2ccccc2o/c1=N\O` the outcome was “inactive”. With `O=C(Cc1cccc2ccccc12)Nc1ccc(Br)cc1C(=O)O` the outcome was “inactive”. In the case of `CCOC(=O)N1CCN(C(=O)CNC2CCCCCCC2)CC1`, the outcome is reported as “inactive”. With `COc1ccc(/C=C/C(=O)NC(=S)N2CCN(c3ccccc3OC)CC2)cc1` the outcome was “inactive”. With `C=CCN=c1scc(-c2ccccc2)n1/N=C/c1ccccn1` the outcome was “inactive”. In the case of `N#C/C(=C/c1ccc(-c2ccc([N+](=O)[O-])cc2)o1)c1nnc(N2CCOCC2)n1-c1ccccc1`, the outcome is reported as “inactive”. For `O=C(O)c1ccccc1NC(=O)c1ccccc1Nc1ccccc1`, the outcome was “inactive”. In the case of `Cc1cccc2c(=O)n(C(=O)c3ccccc3)c(N)nc12`, the outcome is reported as “inactive”. With `Cc1ccc2c(c1)c1c3n2CCN(CC(O)CNC(C)C)C3CCC1` (stereo unspecified) the outcome was “inactive”. For `Cc1ccc([C@H]2C[C@@H](O)[C@H](n3cc(COC(=O)c4ccccc4)nn3)CN2CC2CCCCC2)cc1`, the outcome was “inactive”. For `COc1ccc(CN(C)[C@H]2C[C@H]3c4[nH]c5ccccc5c4CCN3C[C@H]2[C@H](C)O)cc1`, the outcome was “inactive”. For `CCCc1ccc(-c2cc(C(=O)NCCc3ccc(S(N)(=O)=O)cc3)c3ccccc3n2)cc1`, the outcome was “inactive”. With `Cc1cc(N/N=C/c2ccc3c(c2)OCO3)nc2ccccc12` the outcome was “inactive”. With `CC(=O)Nc1ccc(CCNC(=O)c2ccc3ccccc3c2O)cc1` the outcome was “inactive”. For `CCOC(=O)c1ccc(-c2ccc(/C=N/NC(=O)c3cncc(Br)c3)o2)cc1`, the outcome was “inactive”. In the case of `CC(C)Oc1ccccc1-c1cc(C(=O)N/N=C/c2cccnc2)c2ccccc2n1`, the outcome is reported as “inactive”. With `CN(C)c1nc(OCCOC(=O)COc2ccc(Cl)cc2Cl)nc(N(C)C)n1` the outcome was “inactive”. With `COc1ccc(CCNC(=O)c2cc3c(=O)n4cccc(C)c4nc3n(CCCN3CCOCC3)c2=N)cc1` the outcome was “inactive”. For `O=C(CCNC(=O)c1ccc(Cl)cc1)NC1CCCc2ccccc21` (stereo unspecified), the outcome was “inactive”. For `CCOc1ccccc1N1CCN(Cc2cn[nH]c2-c2ccc(F)cc2)CC1`, the outcome was “inactive”. With `COc1cccc2sc(N(CCCN(C)C)C(=O)c3ccc(S(=O)(=O)N4CCCc5ccccc54)cc3)nc12` the outcome was “inactive”. For `Cc1nc(SCC(=O)Nc2ccccc2Cl)c2c(C)c(C)sc2n1`, the outcome was “inactive”. In the case of `Cc1ccc(CCNc2ccc3ccccc3c2)cn1`, the outcome is reported as “inactive”. For `CN(C)CC(O)COc1ccc(C(C)(C)c2ccc(OCC(O)CN(C)C)cc2)cc1` (stereo unspecified), the outcome was “inactive”. With `CC(C)Cc1nc2oc3c(NCC(C)O)ncnc3c2c2c1CCCC2` (stereo unspecified) the outcome was “inactive”. With `Cc1cc(C(C)(C)C)cc(C)c1CCNC(=O)c1ccc[n+]([O-])c1` the outcome was “inactive”. For `CCN(CC(=O)Nc1ccc(NC(C)=O)cc1)C(=O)c1cc2c(s1)CCCC2`, the outcome was “inactive”. With `CCOC(=O)c1ccccc1NC(=O)CSc1nc2ccccc2c(=O)n1CCCN1CCOCC1` the outcome was “inactive”. With `CCOC(=O)Cn1c(-c2nonc2NC(=O)c2ccccc2F)nc2ccccc21` the outcome was “inactive”. With `S=c1[nH]nc(-c2ccccn2)n1/N=C/c1ccc(-c2ccccc2Cl)o1` the outcome was “inactive”. With `CCOc1ccc(CCNC(=O)CCc2nc3ccccc3[nH]2)cc1OCC` the outcome was “inactive”. For `COc1ccc(CCNC(=O)c2cc3c(=O)n4ccccc4nc3n(Cc3ccco3)c2=N)cc1OC`, the outcome was “inactive”. For `COc1ccc([C@H]2C[C@H](n3cc(-c4ccc(F)cc4)nn3)[C@@H](O)CN2C(=O)C2CCCCC2)cc1`, the outcome was “inactive”. With `Fc1ccc(C2c3[nH]c4ccccc4c3CCN2Cc2cccn2-c2ncccn2)cc1` (stereo unspecified) the outcome was “inactive”. With `COc1ccc(C2c3[nH]c4ccccc4c3CCN2Cc2ccoc2)c(F)c1` (stereo unspecified) the outcome was “inactive”.
